Measurements from ChEMBL document CHEMBL2218924, “A broad activity screen in support of a chemogenomic map for kinase signalling research and drug discovery” (Biochem J, 2013).

The molecules below were run against Ribosomal protein S6 kinase alpha-3 (Homo sapiens) (UniProt P51812). Settings: at 10 µM.
Chain of Ribosomal protein S6 kinase alpha-3 (Homo sapiens) (P51812 whole entry): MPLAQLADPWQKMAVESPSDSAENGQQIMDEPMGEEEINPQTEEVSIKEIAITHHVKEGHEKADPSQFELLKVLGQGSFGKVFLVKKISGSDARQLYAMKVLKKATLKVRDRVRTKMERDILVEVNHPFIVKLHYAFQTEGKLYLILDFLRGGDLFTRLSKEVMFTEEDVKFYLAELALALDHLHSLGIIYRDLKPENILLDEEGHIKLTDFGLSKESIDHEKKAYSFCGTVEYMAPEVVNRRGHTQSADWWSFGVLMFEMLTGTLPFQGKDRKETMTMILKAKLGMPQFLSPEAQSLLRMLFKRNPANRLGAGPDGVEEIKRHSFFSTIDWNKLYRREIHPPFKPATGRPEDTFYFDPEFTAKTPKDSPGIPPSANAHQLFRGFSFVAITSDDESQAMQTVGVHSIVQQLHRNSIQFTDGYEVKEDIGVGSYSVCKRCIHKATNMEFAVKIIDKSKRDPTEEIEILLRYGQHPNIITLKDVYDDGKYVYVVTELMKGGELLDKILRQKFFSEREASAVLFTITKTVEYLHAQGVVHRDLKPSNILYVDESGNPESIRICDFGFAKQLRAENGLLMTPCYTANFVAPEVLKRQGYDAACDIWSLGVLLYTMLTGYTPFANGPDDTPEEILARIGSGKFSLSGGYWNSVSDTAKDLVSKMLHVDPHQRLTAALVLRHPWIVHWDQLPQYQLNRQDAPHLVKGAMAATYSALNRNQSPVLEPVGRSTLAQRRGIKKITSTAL

Compound | residual activity [%]
Nc1cccc(-c2cc3c(Oc4cccc(O)c4)ncnc3[nH]2)c1 | 32
Cc1cccc(-c2[nH]c(C(C)(C)C)nc2-c2ccc3c(c2)OCO3)n1 | 47
COc1cc2ncnc(Nc3ccc(NC(=O)c4ccccc4)cc3)c2cc1OC | 40
Cn1nc2c3c(cccc31)C(=O)c1ccccc1-2 | 42
N#Cc1cnc2cnc(NCc3cccnc3)cc2c1Nc1ccc(F)c(Cl)c1 | -1
c1ccc2c(-c3ccncc3)c[nH]c2c1 | 43
O=C(Nc1cccc(Nc2nccc(Nc3cccc(C(F)(F)F)c3)n2)c1)C1CC1 | 27
CC(C)n1cnc2c(NCc3ccccc3)nc(NCCCO)nc21 | 87
COc1cc2ncnc(Nc3ccc(Oc4ccccc4)cc3)c2cc1OC | 126
O=C(O)c1ccc2c3c1cccc3c(=O)n1c3ccccc3nc21 | 37
Cn1cnc2cc3c(Nc4cccc(Br)c4)ncnc3cc21 | 93
O=C1Nc2ccc(Br)cc2/C1=C\c1cc2c([nH]1)CCCC2 | 37
c1ccc(-c2n[nH]cc2-c2ccnc3ccccc23)nc1 | 62
CC(=O)c1ccc(N2CCOCC2)cc1O | 56
N#CCCc1ccc2c(c1)-c1[nH]c3ccc([N+](=O)[O-])cc3c1CC(=O)N2 | 3
Cc1cncc2cccc(S(=O)(=O)N3CCCN(C(=O)CN)C[C@H]3C)c12 | 23
Cc1ccc(S(=O)(=O)/C=C/C#N)cc1 | 120

Compound | residual activity [%]
O=C1NC(=O)c2cc(Nc3ccc(F)cc3)c(Nc3ccc(F)cc3)cc21 | 77
CCN(CC)C(=O)c1ccc(Nc2nc(OCC3CCCCC3)c3nc[nH]c3n2)cc1 | 1
Cn1cc(/C=C2\C(=O)Nc3ccc(S(N)(=O)=O)cc32)c2ccccc21 | 1
O=C1Nc2ccccc2/C1=C1/Nc2ccccc2/C1=N\OCCC(O)CO (stereo not given) | 1
c1ccc(-c2n[nH]c3c2oc2ccccc23)cc1 | 44
NC(=O)c1ccc2[nH]c(-c3ccc(Oc4ccc(Cl)cc4)cc3)nc2c1 | 11
N#CC(C#N)=C(N)/C(C#N)=C/c1ccc(O)cc1 | 27
Cc1cc(Nc2nc(-c3ccccc3)nc3ccccc23)n[nH]1 | 11
Cc1cc2ncc(-c3ccccc3)nc2cc1C | 40
Cc1nc2cc3nc(-c4cccs4)cnc3cc2n1C | 75
CO[C@H]1[C@@H](OC)C[C@H](C)[C@@H](OC)C2=CC(=O)C=C(NC(=O)/C(C)=C/C=C/[C@H](OC)[C@@H](OC(N)=O)/C(C)=C/[C@@H]1C)C2=O | 36
Oc1ccc(-c2nc(-c3ccc(F)cc3)c(-c3ccncc3)[nH]2)cc1 | 45
COc1cc2ncc(-c3ccccc3)nc2cc1OC | 25
COc1cc2ncnc(N3CCN(C(=O)Nc4ccc(Oc5ccccc5)cc4)CC3)c2cc1OC | 65
O=C1NC(=O)/C(=C\c2ccc3nccnc3c2)S1 | 35
Oc1ccc(Nc2nc(-c3ccc(Cl)cc3)cs2)cc1 | 86

Each molecule was assayed against Ribosomal protein S6 kinase alpha-2 (Homo sapiens) (UniProt Q15349). Settings: at 1 µM.
Chain of Ribosomal protein S6 kinase alpha-2 (Homo sapiens) (Q15349 whole entry): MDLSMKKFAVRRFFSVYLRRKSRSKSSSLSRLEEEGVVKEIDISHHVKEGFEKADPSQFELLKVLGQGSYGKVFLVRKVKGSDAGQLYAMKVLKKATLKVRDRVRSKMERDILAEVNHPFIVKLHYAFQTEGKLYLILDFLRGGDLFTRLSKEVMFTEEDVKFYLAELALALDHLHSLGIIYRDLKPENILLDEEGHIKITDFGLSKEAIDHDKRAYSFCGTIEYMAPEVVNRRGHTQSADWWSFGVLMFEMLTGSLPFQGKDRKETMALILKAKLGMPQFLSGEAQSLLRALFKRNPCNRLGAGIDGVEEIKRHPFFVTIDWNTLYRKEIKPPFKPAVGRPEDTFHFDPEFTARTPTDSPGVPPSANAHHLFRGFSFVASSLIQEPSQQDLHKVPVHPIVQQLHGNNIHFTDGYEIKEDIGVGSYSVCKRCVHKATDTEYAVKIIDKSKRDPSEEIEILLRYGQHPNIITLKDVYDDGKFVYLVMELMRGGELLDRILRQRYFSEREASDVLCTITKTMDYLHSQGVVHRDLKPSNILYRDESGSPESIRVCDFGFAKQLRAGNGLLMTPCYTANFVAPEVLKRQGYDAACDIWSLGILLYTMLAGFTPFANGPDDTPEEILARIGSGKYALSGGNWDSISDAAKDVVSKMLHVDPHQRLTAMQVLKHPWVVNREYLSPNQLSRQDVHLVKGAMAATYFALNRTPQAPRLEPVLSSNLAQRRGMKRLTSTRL

Compound | residual activity [%]
Nc1cccc(-c2cc3c(Oc4cccc(O)c4)ncnc3[nH]2)c1 | 76
Cc1cccc(-c2[nH]c(C(C)(C)C)nc2-c2ccc3c(c2)OCO3)n1 | 101
COc1cc2ncnc(Nc3ccc(NC(=O)c4ccccc4)cc3)c2cc1OC | 109
Cn1nc2c3c(cccc31)C(=O)c1ccccc1-2 | 90
N#Cc1cnc2cnc(NCc3cccnc3)cc2c1Nc1ccc(F)c(Cl)c1 | 0
c1ccc2c(-c3ccncc3)c[nH]c2c1 | 98
O=C(Nc1cccc(Nc2nccc(Nc3cccc(C(F)(F)F)c3)n2)c1)C1CC1 | 106
CC(C)n1cnc2c(NCc3ccccc3)nc(NCCCO)nc21 | 101
COc1cc2ncnc(Nc3ccc(Oc4ccccc4)cc3)c2cc1OC | 100
O=C(O)c1ccc2c3c1cccc3c(=O)n1c3ccccc3nc21 | 90
Cn1cnc2cc3c(Nc4cccc(Br)c4)ncnc3cc21 | 101
O=C1Nc2ccc(Br)cc2/C1=C\c1cc2c([nH]1)CCCC2 | 79
c1ccc(-c2n[nH]cc2-c2ccnc3ccccc23)nc1 | 108
CC(=O)c1ccc(N2CCOCC2)cc1O | 105
N#CCCc1ccc2c(c1)-c1[nH]c3ccc([N+](=O)[O-])cc3c1CC(=O)N2 | 8
Cc1ccc(S(=O)(=O)/C=C/C#N)cc1 | 102

Compound | residual activity [%]
O=C1NC(=O)c2cc(Nc3ccc(F)cc3)c(Nc3ccc(F)cc3)cc21 | 103
C[C@@H](N)[C@H]1CC[C@H](C(=O)Nc2ccncc2)CC1 | 62
CCN(CC)C(=O)c1ccc(Nc2nc(OCC3CCCCC3)c3nc[nH]c3n2)cc1 | 18
Cn1cc(/C=C2\C(=O)Nc3ccc(S(N)(=O)=O)cc32)c2ccccc21 | 4
O=C1Nc2ccccc2/C1=C1/Nc2ccccc2/C1=N\OCCC(O)CO (stereo not given) | 11
c1ccc(-c2n[nH]c3c2oc2ccccc23)cc1 | 92
NC(=O)c1ccc2[nH]c(-c3ccc(Oc4ccc(Cl)cc4)cc3)nc2c1 | 18
Cc1cc(Nc2nc(-c3ccccc3)nc3ccccc23)n[nH]1 | 29
Cc1cc2ncc(-c3ccccc3)nc2cc1C | 110
Cc1nc2cc3nc(-c4cccs4)cnc3cc2n1C | 107
CO[C@H]1[C@@H](OC)C[C@H](C)[C@@H](OC)C2=CC(=O)C=C(NC(=O)/C(C)=C/C=C/[C@H](OC)[C@@H](OC(N)=O)/C(C)=C/[C@@H]1C)C2=O | 93
Oc1ccc(-c2nc(-c3ccc(F)cc3)c(-c3ccncc3)[nH]2)cc1 | 105
COc1cc2ncc(-c3ccccc3)nc2cc1OC | 100
COc1cc2ncnc(N3CCN(C(=O)Nc4ccc(Oc5ccccc5)cc4)CC3)c2cc1OC | 90
O=C1NC(=O)/C(=C\c2ccc3nccnc3c2)S1 | 114
Oc1ccc(Nc2nc(-c3ccc(Cl)cc3)cs2)cc1 | 91
